Assay results as given in PubChem BioAssay (NCATS).
Values joined by “and” are separate entries in the source; they are usually repeats but may differ in a detail not shown here. Identical values can stand only once. Records with an inconclusive call do not appear. Values without a mark were called inactive. Active and inactive are the calls of the source. The call rests on the fitted dose curve; in most records, active means well fitted activation curve with a large enough effect; inconclusive means small, poorly fitted or top-dose-only effect; inactive means flat fitted curve, though single readings scatter.

Assay: qHTS assay for environmental chemicals that activate the Aryl hydrocarbon Receptor (AhR) signaling pathway (AID 651777); further: nearly all actives have a fitted effect of over 15% in size; on activation: % of control where 0% means no effect
Settings: 1A2-DRE human hepatoma cells, luciferase, 24 h; activation: hits give high values
Excerpt: National Center for Advancing Translational Sciences [NCATS]
NIH Chemical Genomics Center [NCGC]
U.S. Environmental Protection Agency [EPA]
National Institutes of Environmental Health Sciences [NIEHS]
National Toxicology Program [NTP]
The Aryl hydrocarbon Receptor (AhR) plays a critical role in the development of cancer or neoplasm and its formation is most likely due to genetic mutations and the influence of environment. Exposure to environmental pollutants such as polycyclic aromatic hydrocarbons (PAH), their halogenated derivatives and heterocyclic amines causes the induction of phase I and II enzymes. The transcriptional activation of CYP1A2 is directly regulated by AhR.
A cell based assay (1A2-DRE cells, developed by Puracyp, Inc., CA) was used to assess the activation of AhR. Human hepatoma cells were stably transfected with the dioxin response element (DRE) and CYP1A2 promoter fused to a luciferase gene. Increased luciferase activity can be used to identify the compounds that cause the induction of CYP1A2 and AhR activation.
1,200 cells in 5 uL/well were dispensed into white wall/solid bottom 1536-well plates using a Multidrop Combi (Thermo Scientific) dispenser. Following transfer of 23 nL compound or DMSO vehicle by a pin tool, the plates were incubated 24 hr at 37 C and 5% CO2. 5 ul One-Glo (Promega) was then added to each well and following 30 min incubation at room temperature, luciferase activity was quantified on a ViewLux CCD-based plate reader.
Potency means the concentration at half of the fitted maximal effect.

Compound	activation	Potency
O=C(O)CBr	-0.817%	–
Cc1ccc(N)cc1C	3.36%	–
N#CCc1ccccc1	-0.841%	–
CC(=O)[O-].CC(=O)[O-].CC(=O)[O-].[Cr+3]	-2.21%	–
Cc1cccc(N)c1C	0.811%	–
N#CC(O)c1ccccc1 (stereo not given)	0.286%	–
ClC(Cl)c1ccccc1	-2.06%	–
Nn1cnnc1	0.198%	–
O=[N+]([O-])c1cc(Cl)c(Cl)c(Cl)c1	0.049%	–
OCCBr	-0.283%	–
Cc1ccc(N)c(C)c1	-0.367%	–
Oc1ccc(Cl)c(Cl)c1Cl	3.11%	–
CC(C)(C)OOC(=O)c1ccccc1	-1.19% and 0.23%	–
O=Cc1ccc2c(c1)OCO2	-0.902%	–
Clc1cc(Cl)c(Cl)c(Cl)c1	0.248%	–
C=CCO	-0.568%	–
C=CC=O	1.3%	–
Cc1ccc([N+](=O)[O-])cc1	-0.408%	–
CCCCCc1cc(O)cc(O)c1	9.87%	–
C=CC(=O)OCC(CC)CCCC (stereo not given)	2.67% and -0.331%	–

Compound	activation	Potency
C1CC2OC2CC1C1CO1 (stereo not given)	1.2% and -1.91%	–
CCCCOC(C)=O	-0.098%	–
Cc1ccc2c(c1N)C(=O)c1ccccc1C2=O	–	28.2 µM (active)
Clc1cccc(Cl)c1	-1.27%	–
CCCCC(CC)COC(=O)c1ccc(C(=O)OCC(CC)CCCC)c(C(=O)OCC(CC)CCCC)c1 (stereo not given)	-0.0808%	–
CCCBr	0.665%	–
C=CCc1cc(OC)c2c(c1)OCO2	0.0584%	–
N#CCCCCC#N	0.486%	–
CCNCC	-0.962%	–
C=C(C)CCl	-0.792%	–
Nc1cc(Cl)ccc1O	–	44.7 µM (active)
Nc1cc(Cl)cc(Cl)c1	-0.276%	–
CC1CC(=O)O1 (stereo not given)	0.52%	–
Nc1ccc([N+](=O)[O-])cc1[N+](=O)[O-]	0.484%	–
O=c1ccc(=O)[nH][nH]1	0.524% and -2.54%	–
Cc1cc(Cl)ccc1O	0.484%	–
CC(Cl)CCl (stereo not given)	0.102%	–
CC(C)(Cl)Cl	0.894%	–
Oc1cc(Cl)c(Cl)c(Cl)c1Cl	4.37%	–
CCCCCCCCCCCCCl	1.8%	–
